What all share (test): DAPPL (digital affinity profiling via proximity ligation, sequencing); 10 mM Tris-HCl pH 7.5, 50 mM NaCl, 1 mM DTT, 4% glycerol, room temperature, 30 min; GST-TFs on glutathione beads, 16-mer random dsDNA library, 0.1% formaldehyde crosslink after washing; high values mean tight binding
Holding throughout (settings): protein: recombinant; tags: N-terminal GST; dsDNA, one strand shown

One test deals with T1, FLI1 (Homo sapiens, UniProt Q01543 1-452).
T1 sequence: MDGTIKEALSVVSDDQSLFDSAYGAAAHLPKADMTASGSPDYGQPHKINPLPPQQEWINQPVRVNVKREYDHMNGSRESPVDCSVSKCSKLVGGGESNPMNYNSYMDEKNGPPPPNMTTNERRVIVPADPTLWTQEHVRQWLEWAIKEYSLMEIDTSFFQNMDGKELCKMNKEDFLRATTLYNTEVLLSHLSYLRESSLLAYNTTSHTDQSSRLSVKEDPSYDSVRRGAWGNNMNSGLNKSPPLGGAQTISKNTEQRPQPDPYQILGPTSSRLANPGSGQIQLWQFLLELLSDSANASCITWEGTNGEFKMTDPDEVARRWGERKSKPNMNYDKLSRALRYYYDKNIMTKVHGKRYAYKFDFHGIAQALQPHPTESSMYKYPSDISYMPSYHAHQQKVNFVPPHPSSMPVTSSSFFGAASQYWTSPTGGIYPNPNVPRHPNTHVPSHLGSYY
In a few lines: (§1)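 Pools were built from human transcription factors expressed in yeast as GST fusions, captured on glutathione beads and DNA-barcoded, along with a tag-only sample. Incubation with 200 nmole of a 16-mer random double-stranded DNA library lasted 30 min at room temperature in Tris/NaCl/DTT/glycerol buffer, and was followed by washing, 0.1% formaldehyde crosslinking, proximity ligation, PCR amplification and Illumina NextSeq500 sequencing. Binding signal is the quotient of each hexamer's read frequency for a factor and its frequency for the tag-only sample.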

The target of a further test is T2, ELK1 (Homo sapiens, UniProt P19419 1-428).
T2 sequence: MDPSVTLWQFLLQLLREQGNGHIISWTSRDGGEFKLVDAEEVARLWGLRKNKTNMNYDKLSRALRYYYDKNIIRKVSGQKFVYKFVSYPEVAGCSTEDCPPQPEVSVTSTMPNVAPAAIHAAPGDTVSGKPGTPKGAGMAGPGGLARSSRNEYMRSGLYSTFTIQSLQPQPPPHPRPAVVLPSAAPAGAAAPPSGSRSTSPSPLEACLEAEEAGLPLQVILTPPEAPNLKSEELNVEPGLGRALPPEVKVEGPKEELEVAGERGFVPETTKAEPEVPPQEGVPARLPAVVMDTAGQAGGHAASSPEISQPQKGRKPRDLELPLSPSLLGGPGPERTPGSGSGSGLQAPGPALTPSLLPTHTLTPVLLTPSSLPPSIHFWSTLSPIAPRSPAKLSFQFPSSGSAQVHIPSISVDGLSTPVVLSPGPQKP
The method in brief:
as §1

A further test concerns the target T3, GABPA (Homo sapiens, UniProt Q06546 1-454).
T3 sequence: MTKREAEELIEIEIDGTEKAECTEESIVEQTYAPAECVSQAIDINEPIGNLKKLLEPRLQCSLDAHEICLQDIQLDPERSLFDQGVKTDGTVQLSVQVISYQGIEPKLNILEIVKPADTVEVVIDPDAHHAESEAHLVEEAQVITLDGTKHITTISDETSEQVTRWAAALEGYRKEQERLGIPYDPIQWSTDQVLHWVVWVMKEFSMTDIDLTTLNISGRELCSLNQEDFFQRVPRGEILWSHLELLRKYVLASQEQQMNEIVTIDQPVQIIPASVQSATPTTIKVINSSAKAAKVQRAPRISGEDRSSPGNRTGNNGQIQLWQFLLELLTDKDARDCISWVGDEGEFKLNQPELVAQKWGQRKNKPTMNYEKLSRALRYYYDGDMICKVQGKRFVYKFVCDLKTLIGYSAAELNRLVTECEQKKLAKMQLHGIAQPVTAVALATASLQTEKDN
In a few lines:
as §1

The target of a further test is T4, ERG (Homo sapiens, UniProt P11308 1-479).
T4 sequence: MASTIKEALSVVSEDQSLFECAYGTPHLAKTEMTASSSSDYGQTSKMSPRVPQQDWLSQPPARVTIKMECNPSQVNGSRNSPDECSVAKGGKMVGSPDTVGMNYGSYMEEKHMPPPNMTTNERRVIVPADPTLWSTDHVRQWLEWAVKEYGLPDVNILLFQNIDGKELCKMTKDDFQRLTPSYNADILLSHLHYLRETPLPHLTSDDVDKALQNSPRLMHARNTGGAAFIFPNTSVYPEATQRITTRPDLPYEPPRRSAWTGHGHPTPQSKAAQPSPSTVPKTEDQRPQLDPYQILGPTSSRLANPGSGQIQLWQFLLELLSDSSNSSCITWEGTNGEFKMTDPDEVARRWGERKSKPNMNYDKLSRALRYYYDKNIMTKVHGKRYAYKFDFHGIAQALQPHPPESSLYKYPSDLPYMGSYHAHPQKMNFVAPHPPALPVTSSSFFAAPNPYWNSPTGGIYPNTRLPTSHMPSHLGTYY
In a few lines:
as §1

A further test has as its target ELF1 (Homo sapiens, UniProt P32519 1-619). In a few lines: as §1
The target in another test is T5, EHF (Homo sapiens, UniProt Q9NZC4 1-300).
T5 sequence: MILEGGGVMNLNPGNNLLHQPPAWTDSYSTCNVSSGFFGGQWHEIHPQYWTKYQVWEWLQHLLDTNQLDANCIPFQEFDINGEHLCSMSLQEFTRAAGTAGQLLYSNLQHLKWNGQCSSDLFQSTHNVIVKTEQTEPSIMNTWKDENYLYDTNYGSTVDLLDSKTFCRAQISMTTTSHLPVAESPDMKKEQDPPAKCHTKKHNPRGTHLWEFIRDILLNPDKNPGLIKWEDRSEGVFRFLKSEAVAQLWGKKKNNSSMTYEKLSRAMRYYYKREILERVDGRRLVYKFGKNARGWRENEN
The method in brief: as §1

For another test, the target named is SPI1 (Homo sapiens, UniProt P17947 1-270). The method in brief:
as §1

In a further test the target is SPIB (Homo sapiens, UniProt Q01892 1-262). In a few lines: as §1
Chain of SPIB (Q01892 whole entry): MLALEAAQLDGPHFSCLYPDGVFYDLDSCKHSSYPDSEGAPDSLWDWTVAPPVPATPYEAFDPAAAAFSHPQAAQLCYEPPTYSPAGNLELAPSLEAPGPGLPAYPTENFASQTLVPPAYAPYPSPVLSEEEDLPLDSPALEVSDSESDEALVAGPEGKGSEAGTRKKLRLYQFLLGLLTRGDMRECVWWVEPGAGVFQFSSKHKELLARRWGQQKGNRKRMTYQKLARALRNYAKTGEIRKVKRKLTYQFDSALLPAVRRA
For another test, the target named is T6, ELK3 (Homo sapiens, UniProt P41970 1-407).
T6 sequence: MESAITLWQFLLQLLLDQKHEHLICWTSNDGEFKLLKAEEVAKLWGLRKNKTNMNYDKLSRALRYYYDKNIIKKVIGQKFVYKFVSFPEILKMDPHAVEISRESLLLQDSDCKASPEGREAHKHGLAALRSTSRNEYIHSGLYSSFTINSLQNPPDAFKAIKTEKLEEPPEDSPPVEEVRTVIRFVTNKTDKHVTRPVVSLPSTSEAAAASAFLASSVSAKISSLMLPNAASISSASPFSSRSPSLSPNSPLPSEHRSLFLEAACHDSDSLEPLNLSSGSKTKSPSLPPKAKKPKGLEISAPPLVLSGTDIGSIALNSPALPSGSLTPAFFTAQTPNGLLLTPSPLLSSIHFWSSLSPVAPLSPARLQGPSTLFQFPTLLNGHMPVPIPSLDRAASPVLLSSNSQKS
In a few lines:
as §1

Chain of ELF1 (P32519 whole entry): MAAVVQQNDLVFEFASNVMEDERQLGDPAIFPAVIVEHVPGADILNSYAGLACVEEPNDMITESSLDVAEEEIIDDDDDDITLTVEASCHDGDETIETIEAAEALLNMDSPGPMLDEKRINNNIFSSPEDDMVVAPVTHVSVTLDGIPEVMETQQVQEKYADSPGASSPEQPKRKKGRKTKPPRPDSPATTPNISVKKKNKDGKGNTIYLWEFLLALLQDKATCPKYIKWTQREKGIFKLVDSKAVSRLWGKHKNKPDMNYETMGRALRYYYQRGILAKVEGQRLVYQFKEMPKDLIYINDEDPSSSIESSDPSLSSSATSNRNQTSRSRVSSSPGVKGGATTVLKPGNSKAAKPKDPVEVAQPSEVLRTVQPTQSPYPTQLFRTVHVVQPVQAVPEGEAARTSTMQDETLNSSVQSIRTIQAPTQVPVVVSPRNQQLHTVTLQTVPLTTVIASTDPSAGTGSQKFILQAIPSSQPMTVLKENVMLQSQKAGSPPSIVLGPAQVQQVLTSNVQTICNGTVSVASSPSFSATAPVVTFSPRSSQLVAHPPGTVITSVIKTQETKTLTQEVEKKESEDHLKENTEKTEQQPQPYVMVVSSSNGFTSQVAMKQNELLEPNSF

Take CCCATG: the binding signal was 1.06 fold enrichment (6-mer frequency, TF over GST control) with FLI1; 1 fold enrichment (6-mer frequency, TF over GST control) with ELK1; 1.22 fold enrichment (6-mer frequency, TF over GST control) with GABPA; 1.19 fold enrichment (6-mer frequency, TF over GST control) in the test with ERG; 1.15 fold enrichment (6-mer frequency, TF over GST control) with ELF1; 1.11 fold enrichment (6-mer frequency, TF over GST control) in the test with EHF. Also, the binding signal with SPI1 is 1.14 fold enrichment (6-mer frequency, TF over GST control); with SPIB, 1.15 fold enrichment (6-mer frequency, TF over GST control); with ELK3, 1.13 fold enrichment (6-mer frequency, TF over GST control).

On to TGTCCA, for which the binding signal with FLI1 is 1.18 fold enrichment (6-mer frequency, TF over GST control); with ELK1 it was 1.18 fold enrichment (6-mer frequency, TF over GST control); with GABPA, 1.1 fold enrichment (6-mer frequency, TF over GST control); with ERG, 1.19 fold enrichment (6-mer frequency, TF over GST control); with ELF1 it was 1.19 fold enrichment (6-mer frequency, TF over GST control); with EHF it was 1.16 fold enrichment (6-mer frequency, TF over GST control). The binding signal with SPI1 is 1.08 fold enrichment (6-mer frequency, TF over GST control); with SPIB, 1.13 fold enrichment (6-mer frequency, TF over GST control); with ELK3, 1.14 fold enrichment (6-mer frequency, TF over GST control).

As to ACGATA, the binding signal is 1.19 fold enrichment (6-mer frequency, TF over GST control) with FLI1; 1.12 fold enrichment (6-mer frequency, TF over GST control) with ELK1; 1.23 fold enrichment (6-mer frequency, TF over GST control) with GABPA; 1.14 fold enrichment (6-mer frequency, TF over GST control) with ERG; 1.19 fold enrichment (6-mer frequency, TF over GST control) with ELF1; 1.15 fold enrichment (6-mer frequency, TF over GST control) with EHF. Moreover, the binding signal in the test with SPI1 is 1.09 fold enrichment (6-mer frequency, TF over GST control); in the test with SPIB it was 1.23 fold enrichment (6-mer frequency, TF over GST control); in the test with ELK3, 1.16 fold enrichment (6-mer frequency, TF over GST control).

As for TCCCCG, the binding signal in the test with FLI1 is 1.15 fold enrichment (6-mer frequency, TF over GST control); with ELK1 it was 1.22 fold enrichment (6-mer frequency, TF over GST control); with GABPA, 1.32 fold enrichment (6-mer frequency, TF over GST control); with ERG it was 1.2 fold enrichment (6-mer frequency, TF over GST control); with ELF1, 1.23 fold enrichment (6-mer frequency, TF over GST control); with EHF, 1.35 fold enrichment (6-mer frequency, TF over GST control). Moreover, the binding signal in the test with SPI1 was 1.18 fold enrichment (6-mer frequency, TF over GST control); with SPIB, 1.13 fold enrichment (6-mer frequency, TF over GST control); with ELK3, 1.13 fold enrichment (6-mer frequency, TF over GST control).

In the case of CCGTAC, the binding signal is 1.39 fold enrichment (6-mer frequency, TF over GST control) with FLI1; 1.25 fold enrichment (6-mer frequency, TF over GST control) with ELK1; 1.33 fold enrichment (6-mer frequency, TF over GST control) with GABPA; 1.3 fold enrichment (6-mer frequency, TF over GST control) in the test with ERG; 1.45 fold enrichment (6-mer frequency, TF over GST control) in the test with ELF1; 1.33 fold enrichment (6-mer frequency, TF over GST control) in the test with EHF. Further, the binding signal was 1.22 fold enrichment (6-mer frequency, TF over GST control) in the test with SPI1; 1.15 fold enrichment (6-mer frequency, TF over GST control) in the test with SPIB; 1.28 fold enrichment (6-mer frequency, TF over GST control) with ELK3.

On to GTACCT, for which the binding signal was 1.36 fold enrichment (6-mer frequency, TF over GST control) with FLI1; 1.16 fold enrichment (6-mer frequency, TF over GST control) in the test with ELK1; 1.26 fold enrichment (6-mer frequency, TF over GST control) with GABPA; 1.16 fold enrichment (6-mer frequency, TF over GST control) with ERG; 1.22 fold enrichment (6-mer frequency, TF over GST control) with ELF1; 1.29 fold enrichment (6-mer frequency, TF over GST control) in the test with EHF. Moreover, the binding signal in the test with SPI1 is 1.12 fold enrichment (6-mer frequency, TF over GST control); with SPIB, 1.18 fold enrichment (6-mer frequency, TF over GST control); in the test with ELK3, 1.1 fold enrichment (6-mer frequency, TF over GST control).

With TGATGT, the binding signal is 1.31 fold enrichment (6-mer frequency, TF over GST control) with FLI1; 1.31 fold enrichment (6-mer frequency, TF over GST control) with ELK1; 1.19 fold enrichment (6-mer frequency, TF over GST control) with GABPA; 1.13 fold enrichment (6-mer frequency, TF over GST control) with ERG; 1.26 fold enrichment (6-mer frequency, TF over GST control) with ELF1; 1.14 fold enrichment (6-mer frequency, TF over GST control) with EHF. Further, the binding signal is 1.25 fold enrichment (6-mer frequency, TF over GST control) with SPI1; 1.41 fold enrichment (6-mer frequency, TF over GST control) with SPIB; 1.12 fold enrichment (6-mer frequency, TF over GST control) with ELK3.

The record behind these values is paper PMC7862700, “An all-to-all approach to the identification of sequence-specific readers for epigenetic DNA modifications on cytosine”.
